Reference: the supplement of paper PMC13380429

Assays:
[1] = test system: Vero E6 infected with SARS-CoV-2; experiment: inhibition of SARS-CoV-2 cytopathic effect; higher = more antiviral protection, active = above 15; conditions: 48 h
[2] = test system: Vero E6 infected with SARS-CoV-2; experiment: morphology score (similarity to uninfected cells); higher = more like uninfected cells; conditions: 24 h

O=C(c1ccc(F)cc1)C1CCN(CCCCc2ccccc2)CC1 [4-(4-fluorobenzoyl)-1-(4-phenylbutyl)-piperidine]
inactive: inhibition of SARS-CoV-2 cytopathic effect ([1]; 1 nM) -4.06% | inhibition of SARS-CoV-2 cytopathic effect ([1]; 8.33 nM) -1.58% | inhibition of SARS-CoV-2 cytopathic effect ([1]; 100 nM) -0.19% | inhibition of SARS-CoV-2 cytopathic effect ([1]; 833.33 nM) 1.25% | inhibition of SARS-CoV-2 cytopathic effect ([1]; 10000 nM) -4.47%

c1ccc(C[C@H](c2ccccc2)N2CCCCC2)cc1 (racemic) [1-(1,2-diphenylethyl)piperidine-(+/-)]
inactive: inhibition of SARS-CoV-2 cytopathic effect ([1]; 1 nM) 0.78% | inhibition of SARS-CoV-2 cytopathic effect ([1]; 8.33 nM) 0.67% | inhibition of SARS-CoV-2 cytopathic effect ([1]; 100 nM) 0.96% | inhibition of SARS-CoV-2 cytopathic effect ([1]; 833.33 nM) 0.92% | inhibition of SARS-CoV-2 cytopathic effect ([1]; 10000 nM) 2.17%

O=C(CCBr)N1CCN(C(=O)CCBr)CC1 [pipobroman]
inactive: inhibition of SARS-CoV-2 cytopathic effect ([1]; 1 nM) 0.26% | inhibition of SARS-CoV-2 cytopathic effect ([1]; 8.33 nM) -0.92% | inhibition of SARS-CoV-2 cytopathic effect ([1]; 100 nM) -3.06% | inhibition of SARS-CoV-2 cytopathic effect ([1]; 833.33 nM) -6.9% | inhibition of SARS-CoV-2 cytopathic effect ([1]; 10000 nM) -3.48%

Cc1cc(NCCO)nc(-c2ccc(Br)cc2)n1
inactive: inhibition of SARS-CoV-2 cytopathic effect ([1]; 1 nM) 1.81% | inhibition of SARS-CoV-2 cytopathic effect ([1]; 8.33 nM) -1.79% | inhibition of SARS-CoV-2 cytopathic effect ([1]; 100 nM) -0.15% | inhibition of SARS-CoV-2 cytopathic effect ([1]; 833.33 nM) 0.73% | inhibition of SARS-CoV-2 cytopathic effect ([1]; 10000 nM) -2.57%

N[C@@H](C(=O)N[C@@H]1C(=O)N2C(C(=O)O)=C(Cl)CC[C@H]12)c1ccccc1 [loracarbef]
inactive: inhibition of SARS-CoV-2 cytopathic effect ([1]; 1 nM) 7.18% | inhibition of SARS-CoV-2 cytopathic effect ([1]; 8.33 nM) 4.02% | inhibition of SARS-CoV-2 cytopathic effect ([1]; 100 nM) 2.95% | inhibition of SARS-CoV-2 cytopathic effect ([1]; 833.33 nM) 1.17% | inhibition of SARS-CoV-2 cytopathic effect ([1]; 10000 nM) 5.45%

CC(=O)Nc1ncc([N+](=O)[O-])s1 [nithiamide]
inactive: inhibition of SARS-CoV-2 cytopathic effect ([1]; 1 nM) -2.44% | inhibition of SARS-CoV-2 cytopathic effect ([1]; 8.33 nM) -2.01% | inhibition of SARS-CoV-2 cytopathic effect ([1]; 100 nM) -13.5% | inhibition of SARS-CoV-2 cytopathic effect ([1]; 833.33 nM) -2.95% | inhibition of SARS-CoV-2 cytopathic effect ([1]; 10000 nM) -1.53%

O=C(OC(C(F)(F)F)C(F)(F)F)N1CCN(Cc2cccc(Oc3ccccc3)c2)CC1
inactive: inhibition of SARS-CoV-2 cytopathic effect ([1]; 1 nM) 3.59% | inhibition of SARS-CoV-2 cytopathic effect ([1]; 8.33 nM) 4.7% | inhibition of SARS-CoV-2 cytopathic effect ([1]; 100 nM) 3.33% | inhibition of SARS-CoV-2 cytopathic effect ([1]; 833.33 nM) 3.51% | inhibition of SARS-CoV-2 cytopathic effect ([1]; 10000 nM) 2.77%

O=C(NS(=O)(=O)c1ccc(Br)s1)c1ccc(Cl)cc1Cl [tasisulam]
inactive: inhibition of SARS-CoV-2 cytopathic effect ([1]; 1 nM) -0.54% | inhibition of SARS-CoV-2 cytopathic effect ([1]; 8.33 nM) 5.25% | inhibition of SARS-CoV-2 cytopathic effect ([1]; 100 nM) 0.94% | inhibition of SARS-CoV-2 cytopathic effect ([1]; 833.33 nM) -0.93% | inhibition of SARS-CoV-2 cytopathic effect ([1]; 10000 nM) 4.37%

COc1ccccc1OCCNCC(O)COc1cccc2[nH]c3ccccc3c12 (stereo unspecified) [carvedilol]
inactive: inhibition of SARS-CoV-2 cytopathic effect ([1]; 1 nM) 2.73% | inhibition of SARS-CoV-2 cytopathic effect ([1]; 8.33 nM) 3.88% | inhibition of SARS-CoV-2 cytopathic effect ([1]; 100 nM) 0.32% | inhibition of SARS-CoV-2 cytopathic effect ([1]; 833.33 nM) -1.02% | inhibition of SARS-CoV-2 cytopathic effect ([1]; 10000 nM) -1.85%

OC[C@H]1O[C@@H](O[C@@H]2[C@H](O)[C@@H](O)[C@H](O[C@H]3[C@H](O)[C@@H](O)C(O)O[C@@H]3CO)O[C@@H]2CO)[C@H](O)[C@@H](O)[C@H]1O (stereo partly specified) [4-galactosyllactose]
inactive: inhibition of SARS-CoV-2 cytopathic effect ([1]; 1 nM) -1.88% | inhibition of SARS-CoV-2 cytopathic effect ([1]; 8.33 nM) -2.42% | inhibition of SARS-CoV-2 cytopathic effect ([1]; 100 nM) 1.58% | inhibition of SARS-CoV-2 cytopathic effect ([1]; 833.33 nM) 0.18% | inhibition of SARS-CoV-2 cytopathic effect ([1]; 10000 nM) -0.03%

CO[C@H]1O[C@@H]2O[C@@]3(C)CC[C@H]4[C@H](C)CC[C@@H]([C@H]1C)[C@@]24OO3 [artemether]
inactive: inhibition of SARS-CoV-2 cytopathic effect ([1]; 1 nM) 7.32% | inhibition of SARS-CoV-2 cytopathic effect ([1]; 8.33 nM) 4.82% | inhibition of SARS-CoV-2 cytopathic effect ([1]; 100 nM) 2.64% | inhibition of SARS-CoV-2 cytopathic effect ([1]; 833.33 nM) -2.72% | inhibition of SARS-CoV-2 cytopathic effect ([1]; 10000 nM) 0.52%

Nc1ccc(-c2nc3ccc(-c4nc5ccc(N)cc5[nH]4)cc3[nH]2)cc1
inactive: inhibition of SARS-CoV-2 cytopathic effect ([1]; 1 nM) -0.32% | inhibition of SARS-CoV-2 cytopathic effect ([1]; 8.33 nM) 0.21% | inhibition of SARS-CoV-2 cytopathic effect ([1]; 100 nM) -0.94% | inhibition of SARS-CoV-2 cytopathic effect ([1]; 833.33 nM) 2.79% | inhibition of SARS-CoV-2 cytopathic effect ([1]; 10000 nM) 6.35%

CCOC(=O)Nc1ccc2c(c1)N(C(=O)CCN1CCOCC1)c1ccccc1S2 [moracizine]
inactive: inhibition of SARS-CoV-2 cytopathic effect ([1]; 1 nM) 0.84% | inhibition of SARS-CoV-2 cytopathic effect ([1]; 8.33 nM) 3.43% | inhibition of SARS-CoV-2 cytopathic effect ([1]; 100 nM) -0.23% | inhibition of SARS-CoV-2 cytopathic effect ([1]; 833.33 nM) 2.61% | inhibition of SARS-CoV-2 cytopathic effect ([1]; 10000 nM) 5.32%

Cc1c(C(=O)NN2CCCCC2)nn(-c2ccc(Cl)cc2Cl)c1-c1ccc(Cl)cc1 [rimonabant]
inactive: inhibition of SARS-CoV-2 cytopathic effect ([1]; 1 nM) -1.86% | inhibition of SARS-CoV-2 cytopathic effect ([1]; 8.33 nM) 1.55% | inhibition of SARS-CoV-2 cytopathic effect ([1]; 100 nM) -0.12% | inhibition of SARS-CoV-2 cytopathic effect ([1]; 833.33 nM) 0.01% | inhibition of SARS-CoV-2 cytopathic effect ([1]; 10000 nM) -3.44%

Cc1c(N)c(=O)n(-c2ccccc2)n1C [ampyrone]
inactive: inhibition of SARS-CoV-2 cytopathic effect ([1]; 1 nM) -3.22% | inhibition of SARS-CoV-2 cytopathic effect ([1]; 8.33 nM) -2.95% | inhibition of SARS-CoV-2 cytopathic effect ([1]; 100 nM) -3.07% | inhibition of SARS-CoV-2 cytopathic effect ([1]; 833.33 nM) -2.31% | inhibition of SARS-CoV-2 cytopathic effect ([1]; 10000 nM) -1.12%

Cc1nc2ccc(-n3ncc(C(=O)c4cc5ccccc5[nH]4)c3N)cc2[nH]1
inactive: inhibition of SARS-CoV-2 cytopathic effect ([1]; 1 nM) -2.45% | inhibition of SARS-CoV-2 cytopathic effect ([1]; 8.33 nM) -1.11% | inhibition of SARS-CoV-2 cytopathic effect ([1]; 100 nM) 0.12% | inhibition of SARS-CoV-2 cytopathic effect ([1]; 833.33 nM) 2.07% | inhibition of SARS-CoV-2 cytopathic effect ([1]; 10000 nM) -0.86%

NC(=O)[C@@H](CC1CC1)[C@@H](CCC(F)(F)F)C(=O)N[C@H]1N=C(c2ccccc2)c2cccc(F)c2NC1=O
inactive: inhibition of SARS-CoV-2 cytopathic effect ([1]; 1 nM) -0.36% | inhibition of SARS-CoV-2 cytopathic effect ([1]; 8.33 nM) -1.04% | inhibition of SARS-CoV-2 cytopathic effect ([1]; 100 nM) -3.47% | inhibition of SARS-CoV-2 cytopathic effect ([1]; 833.33 nM) -3.05% | inhibition of SARS-CoV-2 cytopathic effect ([1]; 10000 nM) -5.54%

CN1CCC[C@@H]1CCSc1ccc(O)cc1
inactive: inhibition of SARS-CoV-2 cytopathic effect ([1]; 1 nM) 0.25% | inhibition of SARS-CoV-2 cytopathic effect ([1]; 8.33 nM) 0.01% | inhibition of SARS-CoV-2 cytopathic effect ([1]; 100 nM) 0.07% | inhibition of SARS-CoV-2 cytopathic effect ([1]; 833.33 nM) -1.07% | inhibition of SARS-CoV-2 cytopathic effect ([1]; 10000 nM) -3.04%

C[N+]1([O-])[C@@H]2CC[C@H]1C[C@@H](OC(=O)C(CO)c1ccccc1)C2 (stereo partly specified) [atropine-oxide]
inactive: inhibition of SARS-CoV-2 cytopathic effect ([1]; 1 nM) -2.53% | inhibition of SARS-CoV-2 cytopathic effect ([1]; 8.33 nM) -2.05% | inhibition of SARS-CoV-2 cytopathic effect ([1]; 100 nM) -1.67% | inhibition of SARS-CoV-2 cytopathic effect ([1]; 833.33 nM) -2.02% | inhibition of SARS-CoV-2 cytopathic effect ([1]; 10000 nM) -1.76%

CN1CC2c3ccccc3Oc3ccc(Cl)cc3C2C1 (stereo unspecified) [asenapine]
inactive: inhibition of SARS-CoV-2 cytopathic effect ([1]; 1 nM) 1.23% | inhibition of SARS-CoV-2 cytopathic effect ([1]; 8.33 nM) -0.6% | inhibition of SARS-CoV-2 cytopathic effect ([1]; 100 nM) 1.72% | inhibition of SARS-CoV-2 cytopathic effect ([1]; 833.33 nM) -0.01% | inhibition of SARS-CoV-2 cytopathic effect ([1]; 10000 nM) 6.35%

On1ncc(C2CCNCC2)c1-c1cccc(-c2ccccc2)c1
inactive: inhibition of SARS-CoV-2 cytopathic effect ([1]; 1 nM) 0.6% | inhibition of SARS-CoV-2 cytopathic effect ([1]; 8.33 nM) 1.61% | inhibition of SARS-CoV-2 cytopathic effect ([1]; 100 nM) 1.14% | inhibition of SARS-CoV-2 cytopathic effect ([1]; 833.33 nM) 0.48% | inhibition of SARS-CoV-2 cytopathic effect ([1]; 10000 nM) -2.39%

C[C@]12CC[C@H]3[C@@H](CCC4=CC(=O)CC[C@@]43C)[C@@H]1CC[C@@H]2O (10 µM)
-0.0371: morphology score [2]

Nc1nc2c(ccc3ccccc32)s1
inactive: inhibition of SARS-CoV-2 cytopathic effect ([1]; 1 nM) -0.98% | inhibition of SARS-CoV-2 cytopathic effect ([1]; 8.33 nM) -0.18% | inhibition of SARS-CoV-2 cytopathic effect ([1]; 100 nM) -1.85% | inhibition of SARS-CoV-2 cytopathic effect ([1]; 833.33 nM) -0.09% | inhibition of SARS-CoV-2 cytopathic effect ([1]; 10000 nM) -1.09%

O=C(O)c1cc(=O)[nH]c(=O)[nH]1 [orotic-acid]
inactive: inhibition of SARS-CoV-2 cytopathic effect ([1]; 1 nM) -2.95% | inhibition of SARS-CoV-2 cytopathic effect ([1]; 8.33 nM) 1.49% | inhibition of SARS-CoV-2 cytopathic effect ([1]; 100 nM) -1% | inhibition of SARS-CoV-2 cytopathic effect ([1]; 833.33 nM) 0.78% | inhibition of SARS-CoV-2 cytopathic effect ([1]; 10000 nM) 0.21%

CC(=O)N(CC(C)C(=O)O)c1c(I)cc(I)c(N)c1I (stereo unspecified) [iocetamic-acid]
inactive: inhibition of SARS-CoV-2 cytopathic effect ([1]; 1 nM) -1.3% | inhibition of SARS-CoV-2 cytopathic effect ([1]; 8.33 nM) 1.93% | inhibition of SARS-CoV-2 cytopathic effect ([1]; 100 nM) 1.81% | inhibition of SARS-CoV-2 cytopathic effect ([1]; 833.33 nM) 0.62% | inhibition of SARS-CoV-2 cytopathic effect ([1]; 10000 nM) 3.4%
